The panel holds about 83,000 compounds, 20% with a hit somewhere; the sample as a whole holds those more often.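 Values shown are percent growth following 48 h exposure of cells in 96-well plates to a single concentration of compound; below 10 was considered active.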 The source made the active and inactive calls.
What was measured:
Experiment in all cases: NCI-60 one-dose screen, 48 h (100 = growth as untreated, 0 = no growth, -100 = all killed)
786-0 renal = settings: 10 µM unless noted
SF-539 CNS = settings: 10 µM unless noted
M14 melanoma = settings: 10 µM unless noted
HCT-15 colon = settings: 10 µM
SNB-75 CNS = settings: 10 µM unless noted
UACC-62 melanoma = settings: 10 µM unless noted
SK-MEL-28 melanoma = settings: 10 µM unless noted
SN12C renal = settings: 10 µM unless noted
TK-10 renal = settings: 10 µM unless noted
OVCAR-8 ovarian = settings: 10 µM unless noted
NCI/ADR-RES ovarian = settings: 10 µM unless noted
MCF7 breast = settings: 10 µM unless noted
HCT-116 colon = settings: 10 µM unless noted
NCI-H460 lung = settings: 10 µM unless noted
DU-145 prostate = settings: 10 µM unless noted
SF-268 CNS = settings: 10 µM unless noted
PC-3 prostate = settings: 10 µM unless noted
HL-60(TB) leukemia = settings: 10 µM unless noted
SW-620 colon = settings: 10 µM unless noted
KM12 colon = settings: 10 µM unless noted

Measured: growth

CC12CC[C@H](O)C=C1/C(=N/O)CC1C2CCC2(C)C1CC[C@@H]2O (stereo partly drawn)
inactive: 786-0 renal 80.1% | SF-539 CNS 100% | M14 melanoma 95.7% | HCT-15 colon 97.9% | SNB-75 CNS 79.2% | UACC-62 melanoma 94.3% | SK-MEL-28 melanoma 103% | SN12C renal 104% | TK-10 renal 102% | OVCAR-8 ovarian 107% | NCI/ADR-RES ovarian 101% | MCF7 breast 85.6% | HCT-116 colon 93.3%

CC(=O)O[C@@H]1C2=C(C)C3(CC3)[C@@](C)(O)C(=O)C2=C[C@@]1(C)CO
inactive: SN12C renal 12.4%
active: NCI-H460 lung 2.34% | 786-0 renal 0.386% | DU-145 prostate 5.53% | SF-268 CNS 6.35% | SF-539 CNS -33.1% | M14 melanoma -48.6% | HCT-15 colon 0.741% | SNB-75 CNS -85.7% | PC-3 prostate 6.46% | UACC-62 melanoma -69.8% | SK-MEL-28 melanoma -28.8% | TK-10 renal 4.18% | HL-60(TB) leukemia -4.61% | OVCAR-8 ovarian 7.82% | NCI/ADR-RES ovarian -5.59% | SW-620 colon 4.27% | MCF7 breast 1.42% | HCT-116 colon 6.86% | KM12 colon 0.46%

C=CCN1C(=O)C(CC)(CCC(C)C)C(=O)NC1=S (stereo not drawn)
inactive: NCI-H460 lung 105% | 786-0 renal 97.7% | DU-145 prostate 105% | SF-268 CNS 109% | SF-539 CNS 111% | M14 melanoma 107% | HCT-15 colon 105% | SNB-75 CNS 96.8% | PC-3 prostate 91.7% | UACC-62 melanoma 92.2% | SK-MEL-28 melanoma 104% | SN12C renal 101% | TK-10 renal 115% | HL-60(TB) leukemia 101% | OVCAR-8 ovarian 99.4% | NCI/ADR-RES ovarian 106% | SW-620 colon 104% | MCF7 breast 107% | HCT-116 colon 105% | KM12 colon 108%

— PubChem BioAssay (NCI)
